Test [1] addresses Thyrotropin-releasing hormone receptor (Homo sapiens) (UniProt P34981). The experiment in a line: qHTS assay to identify small molecule agonists of the thyrotropin-releasing hormone receptor (TRHR) signaling pathway (AID 1346891; calls by dose curve;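 also: HEK293 cells expressing TRHR with calcium dye readout; series mostly up to about 58 µM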). Put shortly:
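Cells: TRHR-Hek293, seeded and incubated 18 h. Dye loading: 2 h at 37 °C. Compound added from DMSO stock by pin tool. Read-out: kinetic calcium fluorescence over 3 min.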

Test [2] in a line: Human pregnane X receptor (PXR) small molecule agonists, qHTS cell viability counter screen (AID 1346977). Also: nearly all actives have a fitted effect of over 50% in size. Put shortly: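 Cytotoxicity counter screen run in the same wells as the PXR luciferase assay, using PXR-Luc HepG2 cells in charcoal-stripped serum medium. Viability: CellTiter-Fluor fluorescence after 24hr compound treatment.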
In general terms: Quantitative high-throughput screening tests each substance at several concentrations.

Test [3] is described as follows: Caspase-3/7 induction in HepG2 cells by small molecules, qHTS assay (AID 1346978). Also: nearly all actives have a fitted effect of over 15% in size. In short, it runs like this:
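Wild-type HepG2 cells (2,000/well) were settled 5 h at 37 C, 5% CO2, then exposed to compounds in DMSO for 17 h. Caspase-3/7 activity was read by luminescence 30 min after adding Caspase-Glo 3/7 reagent at room temperature.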

Test [4] can be described thus: Caspase-3/7 induction in CHO-K1 cells by small molecules, qHTS assay (AID 1346980). Also: nearly all actives have a fitted effect of over 15% in size. Put shortly: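 Wild-type cells were seeded at 1,500 per well and settled 5 hr at 37 C, 5% CO2, then exposed to DMSO-dissolved compounds for 17 hr. Caspase-Glo 3/7 reagent was added, and luminescence was read after 30min at room temperature.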
The nature of test [5]: Caspase-3/7 induction in HepG2 cells by small molecules, qHTS cell viability counter screen (AID 1346981). Also: series mostly up to about 92 µM; nearly all actives have a fitted effect of over 30% in size. Put shortly: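 HepG2, WT, 2,000 cells/well; 5 hr pre-incubation 37 C/5% CO2; compound pin-transferred from DMSO; 16 hr exposure; CellTiter-Fluor, 1 hr; fluorescence read.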
Test [6] deals with Nuclear receptor subfamily 1 group I member 2 (Homo sapiens) (UniProt O75469). Briefly: Human pregnane X receptor (PXR) small molecule agonists, qHTS assay (AID 1346982). Also: nearly all actives have a fitted effect of over 35% in size. Also: potency is read from the fitted curve at half-maximal effect. Put shortly: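 Luciferase signal from ONE-Glo (30 min, room temperature) measured activation of hPXR-driven CYP3A4 reporter expression in PXR-Luc HepG2 cells treated with compounds for 24 hr at 37 C.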
Test [7] has as its target Acetylcholinesterase (Homo sapiens) (UniProt P22303). Briefly: Acetylcholinesterase (AChE) small molecule antagonists: colormetric cell-based qHTS assay (AID 1347395; calls by dose curve; also: nearly all actives have a fitted effect of over 30% in size; also: potency is read from the fitted curve at half-maximal effect). In short, it runs like this: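 Cells (SH-SY5Y, 2,000 per well) are seeded and left overnight at 37 C. Compound is added for 30 min, then DTNB and acetylthiocholine for a further 90 min at 37 C before absorbance-based thiocholine detection.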

Test [8] shares this target. Briefly: Acetylcholinesterase (AChE) small molecule antagonists: enzyme-based qHTS assay (AID 1347397; calls by dose curve; also: nearly all actives have a fitted effect of over 55% in size; also: potency is read from the fitted curve at half-maximal effect). Conditions: Potency: AChE enzyme activity inhibition; outcome: AChE enzyme activity inhibition. In short, it runs like this: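 Recombinant human AChE, dispensed at 50 mU/mL, was preincubated with Tox21 10K compounds or DMSO vehicle for 30 min at room temperature. DTNB plus acetylthiocholine was then added, and thiocholine was measured colorimetrically after a further 10 min.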

Test [9] shares this target. Briefly: Acetylcholinesterase (AChE) small molecule antagonists: fluorescence cell-based qHTS assay (AID 1347398; calls by dose curve; also: nearly all actives have a fitted effect of over 50% in size; also: potency is read from the fitted curve at half-maximal effect). The following applies: Potency: AChE activity; outcome: AChE activity. Put shortly:
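Human SH-SY5Y cells were plated overnight at 37 C, exposed to compound for 30 min at 37 C, 5% CO2, then given acetylthiocholine plus Thiolite Green for 40 min at room temperature; thiocholine fluorescence (Ex/Em 490/520 nm) reports endogenous AChE activity.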

Test [10] shares this target. Briefly: Acetylcholinesterase (AChE) small molecule antagonists: enzyme-based qHTS assay with human liver microsomes (AID 1347399; calls by dose curve; also: nearly all actives have a fitted effect of over 60% in size; also: potency is read from the fitted curve at half-maximal effect). Conditions: Potency: qHTS inhibition; outcome: qHTS inhibition. In short, it runs like this: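 Recombinant human AChE (50 mU/mL in the enzyme mix) and human liver microsomes (0.25 mg/mL final) were preincubated with compound and NADPH (0.25 mg/mL final) for 30 min at 37 C. Acetylthiocholine/DTNB was then added; thiocholine was read colorimetrically after 10 min at room temperature.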

In test [11] the target is Cytochrome P450 2D6 (Homo sapiens) (UniProt P10635). Briefly: Cytochrome P450 Family 2 Subfamily D Member 6 (CYP2D6) small molecule antagonists: luciferase reporter qHTS assay (AID 1671196). Also: nearly all actives have a fitted effect of over 50% in size. Also: potency is read from the fitted curve at half-maximal effect. In short, it runs like this:
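Read-out is luminescence from luciferin formed by CYP2D6 turnover of a proluciferin substrate, recorded as relative luminescence units. Reactions ran 1 h at room temperature after NADPH regeneration solution was added.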
(In general: A reporter such as luciferase makes a cellular process visible.)

In test [12] the target is Cytochrome P450 2C9 (Homo sapiens) (UniProt P11712). The experiment in a line: Cytochrome P450 Family 2 Subfamily C Member 9 (CYP2C9) small molecule antagonists: luciferase reporter qHTS assay (AID 1671198). Also: nearly all actives have a fitted effect of over 50% in size. Also: potency is read from the fitted curve at half-maximal effect. In short, it runs like this:
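CYP2C9 activity was measured with a P450-Glo proluciferin substrate. Enzyme–substrate mix was held with compound for 10 min at room temperature, then NADPH regeneration solution was added for 1 h at 37C. Luciferin product was read as luminescence.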

Test [13] has as its target Cytochrome P450 1A2 (Homo sapiens) (UniProt P05177). The experiment in a line: Cytochrome P450 Family 1 Subfamily A Member 2 (CYP1A2) small molecule antagonists: luciferase reporter qHTS assay (AID 1671199). Also: nearly all actives have a fitted effect of over 50% in size. Also: potency is read from the fitted curve at half-maximal effect. Put shortly: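 P450-Glo CYP1A2, 1536-well qHTS: enzyme/proluciferin substrate + cpd (DMSO), 10 min RT; NADPH regen, 1 h RT; detection reagent, 20 min; luminescence, RLU.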

The target of test [14] is Voltage-gated inwardly rectifying potassium channel KCNH2 (Homo sapiens) (UniProt Q12809). The experiment in a line: Human Ether-a-go-go-Related Gene (hERG) channel small molecule antagonists: fluorescence cell-based qHTS assay (AID 1671200). Put shortly:
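Fluorescence at 540 nm emission (480 nm excitation) was recorded kinetically for 2 min at 1-second intervals once the thallium-containing stimulus reached cells previously loaded with FluxOR II dye.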
For orientation: Block of hERG is tested as a sign of cardiac risk.

Test [15] has as its target Cytochrome P450 3A4 (Homo sapiens) (UniProt P08684). Briefly: Cytochrome P450 Family 3 Subfamily A Member 4 (CYP3A4) small molecule antagonists: luciferase reporter qHTS assay (AID 1671201). Also: nearly all actives have a fitted effect of over 50% in size. Also: potency is read from the fitted curve at half-maximal effect. Put shortly:
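qHTS, 1536-well. CYP3A4 + proluciferin substrate, cpd 10 min RT → NADPH regen 1 h RT → detection reagent 20 min → luminescence (RLU). Ketoconazole positive control.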

The target of test [16] is Cytochrome P450 2C19 (Homo sapiens) (UniProt P33261). The experiment in a line: Cytochrome P450 Family 2 Subfamily C Member 19 (CYP2C19) small molecule antagonists: luciferase reporter qHTS assay (AID 1671197). Also: nearly all actives have a fitted effect of over 65% in size. Also: potency is read from the fitted curve at half-maximal effect. Put shortly:
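Compounds were tested on CYP2C19 activity via proluciferin conversion to luciferin. The 37C, 1 h reaction followed NADPH addition; detection reagent stopped it.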

Test [17] concerns the target Nuclear receptor subfamily 1 group I member 2 (Rattus norvegicus) (UniProt Q9R1A7). Briefly: Rat pregnane X receptor (rPXR) activation by small molecules, qHTS assay (AID 1346983). Also: nearly all actives have a fitted effect of over 20% in size. The following applies: rPXR luciferase reporter cells, One-Glo luminescence, 24 h; stronger effect = higher value. In short, it runs like this:
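Cell-based rPXR luciferase reporter assay, 2,000 cells per well, rested 5hr at 37 C before compound addition in DMSO, then 24 hr at 37 C. One-Glo reagent was added and luminescence read after 30 min at room temperature.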

For test [18], the target named is Nuclear receptor subfamily 1 group I member 2 (Homo sapiens) (UniProt O75469). Briefly: Human pregnane X receptor (PXR) activation by small molecules, qHTS assay (AID 1346985). Also: nearly all actives have a fitted effect of over 40% in size. In short, it runs like this:
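DPX-2 cells (HepG2 co-transfected with a PXR response element and a CYP3A4-promoter luciferase construct) were seeded at 2,000 per well, rested 5 hr at 37C, then exposed to DMSO-dissolved compounds for 24 hr. Activation was read as luciferase luminescence.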

8 compounds from PubChem BioAssay (Tox21) can be followed below.

Values without a mark were called inactive. Records with an inconclusive call do not appear. Activity calls are given as the source filed them. Unless noted, calls follow the shape of the dose curve; as a rule, active = well fitted curve in the direction sought with a large enough effect in the repeat runs; inconclusive = weak or mixed curves; inactive = no such curve, though single readings can be large; an effect the other way counts as inactive or inconclusive.
% is scaled to controls: 0 for no effect and ±100 for the full control effect.

Nuclear receptor subfamily 1 group I member 2 (Homo sapiens), sequence (O75469 whole entry, looked up): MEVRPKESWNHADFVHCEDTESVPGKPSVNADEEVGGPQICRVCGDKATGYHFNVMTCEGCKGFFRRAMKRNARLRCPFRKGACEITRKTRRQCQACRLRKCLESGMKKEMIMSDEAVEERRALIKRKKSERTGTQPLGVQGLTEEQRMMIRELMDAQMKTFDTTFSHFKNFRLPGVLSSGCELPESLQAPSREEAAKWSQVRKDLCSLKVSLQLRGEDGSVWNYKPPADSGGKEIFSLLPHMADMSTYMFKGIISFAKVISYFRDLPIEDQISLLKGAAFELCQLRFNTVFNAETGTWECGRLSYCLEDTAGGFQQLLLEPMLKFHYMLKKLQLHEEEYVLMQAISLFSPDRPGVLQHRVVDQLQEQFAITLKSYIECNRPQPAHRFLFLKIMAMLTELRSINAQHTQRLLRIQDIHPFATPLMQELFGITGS
Cytochrome P450 3A4 (Homo sapiens), sequence (P08684 whole entry, looked up): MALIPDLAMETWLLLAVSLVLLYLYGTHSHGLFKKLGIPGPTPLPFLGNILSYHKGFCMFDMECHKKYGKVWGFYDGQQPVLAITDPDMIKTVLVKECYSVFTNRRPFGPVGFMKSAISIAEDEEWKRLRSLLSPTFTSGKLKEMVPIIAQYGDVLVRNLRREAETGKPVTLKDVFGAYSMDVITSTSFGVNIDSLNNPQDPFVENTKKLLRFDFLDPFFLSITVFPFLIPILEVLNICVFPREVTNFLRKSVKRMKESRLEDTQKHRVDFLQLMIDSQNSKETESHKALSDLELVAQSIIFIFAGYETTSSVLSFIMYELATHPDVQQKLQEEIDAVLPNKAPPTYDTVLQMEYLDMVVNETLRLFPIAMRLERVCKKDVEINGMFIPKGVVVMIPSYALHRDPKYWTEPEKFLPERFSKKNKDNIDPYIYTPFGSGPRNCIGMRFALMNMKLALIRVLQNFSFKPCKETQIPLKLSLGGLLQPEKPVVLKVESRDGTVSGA
Acetylcholinesterase (Homo sapiens), sequence (P22303 whole entry, looked up): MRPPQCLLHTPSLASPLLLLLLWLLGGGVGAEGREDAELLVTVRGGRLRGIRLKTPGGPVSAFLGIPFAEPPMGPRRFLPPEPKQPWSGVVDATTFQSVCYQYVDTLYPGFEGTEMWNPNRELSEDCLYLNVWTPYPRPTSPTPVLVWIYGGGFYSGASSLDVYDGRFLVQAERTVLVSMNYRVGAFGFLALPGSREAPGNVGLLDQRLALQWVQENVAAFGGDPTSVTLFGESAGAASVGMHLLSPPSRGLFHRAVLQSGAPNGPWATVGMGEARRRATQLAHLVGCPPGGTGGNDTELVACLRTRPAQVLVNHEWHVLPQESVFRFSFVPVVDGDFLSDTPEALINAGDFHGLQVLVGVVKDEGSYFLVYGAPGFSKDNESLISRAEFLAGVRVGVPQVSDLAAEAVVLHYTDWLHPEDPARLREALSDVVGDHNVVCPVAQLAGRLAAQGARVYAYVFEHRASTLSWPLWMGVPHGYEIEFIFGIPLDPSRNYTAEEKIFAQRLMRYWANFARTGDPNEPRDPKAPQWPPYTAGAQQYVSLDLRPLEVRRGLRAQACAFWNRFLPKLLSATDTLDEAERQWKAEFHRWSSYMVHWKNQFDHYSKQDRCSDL
Voltage-gated inwardly rectifying potassium channel KCNH2 (Homo sapiens), sequence (Q12809 whole entry, looked up): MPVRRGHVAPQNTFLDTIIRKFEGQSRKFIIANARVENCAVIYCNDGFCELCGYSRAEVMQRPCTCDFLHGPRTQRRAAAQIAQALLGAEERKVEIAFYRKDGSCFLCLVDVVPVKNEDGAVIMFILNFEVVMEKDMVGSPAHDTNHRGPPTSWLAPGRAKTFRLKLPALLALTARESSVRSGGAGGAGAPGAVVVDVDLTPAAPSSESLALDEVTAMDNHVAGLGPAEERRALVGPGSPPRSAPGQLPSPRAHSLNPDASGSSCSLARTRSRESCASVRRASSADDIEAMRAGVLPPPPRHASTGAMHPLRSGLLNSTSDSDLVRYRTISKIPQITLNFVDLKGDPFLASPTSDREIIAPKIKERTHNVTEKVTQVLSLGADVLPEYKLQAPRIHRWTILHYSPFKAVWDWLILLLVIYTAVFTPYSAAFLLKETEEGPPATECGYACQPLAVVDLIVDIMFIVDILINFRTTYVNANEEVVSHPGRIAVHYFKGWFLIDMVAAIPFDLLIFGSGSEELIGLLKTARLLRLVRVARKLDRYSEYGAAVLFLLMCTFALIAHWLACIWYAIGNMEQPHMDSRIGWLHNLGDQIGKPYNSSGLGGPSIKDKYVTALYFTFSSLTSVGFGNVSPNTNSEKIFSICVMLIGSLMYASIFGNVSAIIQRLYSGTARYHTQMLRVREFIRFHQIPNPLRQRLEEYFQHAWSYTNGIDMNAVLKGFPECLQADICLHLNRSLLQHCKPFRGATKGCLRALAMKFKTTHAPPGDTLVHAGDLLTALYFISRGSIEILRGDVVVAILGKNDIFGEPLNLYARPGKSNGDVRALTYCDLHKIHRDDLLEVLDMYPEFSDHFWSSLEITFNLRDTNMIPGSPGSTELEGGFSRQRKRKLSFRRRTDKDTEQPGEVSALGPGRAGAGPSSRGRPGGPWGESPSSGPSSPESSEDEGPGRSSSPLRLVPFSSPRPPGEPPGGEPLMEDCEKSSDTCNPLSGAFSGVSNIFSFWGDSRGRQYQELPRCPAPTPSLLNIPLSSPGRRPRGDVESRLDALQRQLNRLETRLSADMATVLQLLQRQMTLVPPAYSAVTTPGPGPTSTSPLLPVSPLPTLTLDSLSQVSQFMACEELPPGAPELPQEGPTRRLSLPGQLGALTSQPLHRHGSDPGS
Cytochrome P450 2C19 (Homo sapiens), sequence (P33261 whole entry, looked up): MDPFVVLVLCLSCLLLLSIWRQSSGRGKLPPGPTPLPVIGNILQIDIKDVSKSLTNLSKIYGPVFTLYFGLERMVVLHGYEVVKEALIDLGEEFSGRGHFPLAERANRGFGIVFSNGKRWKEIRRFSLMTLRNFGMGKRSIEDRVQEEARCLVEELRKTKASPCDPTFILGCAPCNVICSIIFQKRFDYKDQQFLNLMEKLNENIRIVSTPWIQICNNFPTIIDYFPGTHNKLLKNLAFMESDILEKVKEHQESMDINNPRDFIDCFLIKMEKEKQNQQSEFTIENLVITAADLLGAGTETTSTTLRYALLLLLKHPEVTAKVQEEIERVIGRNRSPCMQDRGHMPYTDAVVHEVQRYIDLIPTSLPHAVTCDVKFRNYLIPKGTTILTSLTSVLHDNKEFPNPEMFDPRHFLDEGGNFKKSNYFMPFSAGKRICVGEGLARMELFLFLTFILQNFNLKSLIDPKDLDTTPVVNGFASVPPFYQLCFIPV
Cytochrome P450 1A2 (Homo sapiens), sequence (P05177 whole entry, looked up): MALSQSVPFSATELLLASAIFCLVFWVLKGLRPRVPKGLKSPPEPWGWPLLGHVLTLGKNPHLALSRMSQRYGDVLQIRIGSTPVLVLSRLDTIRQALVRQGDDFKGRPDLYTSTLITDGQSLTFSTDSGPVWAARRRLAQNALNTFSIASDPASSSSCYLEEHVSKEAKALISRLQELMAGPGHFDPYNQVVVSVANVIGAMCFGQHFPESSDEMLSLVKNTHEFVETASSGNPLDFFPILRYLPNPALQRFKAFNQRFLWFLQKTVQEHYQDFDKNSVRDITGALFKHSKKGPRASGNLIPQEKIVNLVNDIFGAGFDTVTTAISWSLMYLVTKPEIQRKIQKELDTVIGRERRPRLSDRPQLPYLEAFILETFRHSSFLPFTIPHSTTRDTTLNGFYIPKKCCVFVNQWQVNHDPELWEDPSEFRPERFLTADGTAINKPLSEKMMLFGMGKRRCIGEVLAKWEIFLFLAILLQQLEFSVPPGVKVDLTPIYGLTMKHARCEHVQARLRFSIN
Thyrotropin-releasing hormone receptor (Homo sapiens), sequence (P34981 whole entry, looked up): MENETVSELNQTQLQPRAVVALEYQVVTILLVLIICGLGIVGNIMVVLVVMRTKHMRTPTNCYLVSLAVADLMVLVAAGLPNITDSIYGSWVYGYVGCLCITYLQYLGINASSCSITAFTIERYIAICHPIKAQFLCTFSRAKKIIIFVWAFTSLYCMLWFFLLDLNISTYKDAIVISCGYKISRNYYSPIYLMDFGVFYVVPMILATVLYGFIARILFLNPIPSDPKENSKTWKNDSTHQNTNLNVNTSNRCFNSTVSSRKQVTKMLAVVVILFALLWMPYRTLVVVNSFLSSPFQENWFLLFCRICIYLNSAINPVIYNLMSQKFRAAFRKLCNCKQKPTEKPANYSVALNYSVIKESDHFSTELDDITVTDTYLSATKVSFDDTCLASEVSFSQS
Cytochrome P450 2D6 (Homo sapiens), sequence (P10635 whole entry, looked up): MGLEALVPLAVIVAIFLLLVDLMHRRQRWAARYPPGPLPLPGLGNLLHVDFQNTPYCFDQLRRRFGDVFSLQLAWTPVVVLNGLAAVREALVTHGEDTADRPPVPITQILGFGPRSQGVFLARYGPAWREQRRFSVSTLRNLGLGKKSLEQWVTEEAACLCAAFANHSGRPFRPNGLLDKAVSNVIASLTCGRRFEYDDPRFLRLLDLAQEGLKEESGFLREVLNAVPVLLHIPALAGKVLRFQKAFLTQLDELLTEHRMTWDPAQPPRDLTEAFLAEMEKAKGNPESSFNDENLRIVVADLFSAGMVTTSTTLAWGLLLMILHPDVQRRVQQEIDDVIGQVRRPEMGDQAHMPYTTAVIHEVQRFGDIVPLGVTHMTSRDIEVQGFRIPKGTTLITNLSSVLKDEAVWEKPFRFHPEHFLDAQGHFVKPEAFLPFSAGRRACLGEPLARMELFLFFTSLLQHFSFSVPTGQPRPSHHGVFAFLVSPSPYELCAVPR

Regarding `ClCCCCl`, the outcome in [1], in test [3] and in test [4] was inactive. In addition, the Potency entry in [2], in [5], in test [6], in test [7], in test [8] and in test [9] was “inactive” in each case. For the same compound, the Potency result in test [10], in [11], in test [12], in [14] and in [15] was “inactive” each time. Moreover, the Potency in [13] is 23.9 µM (active).
As for `Cc1cc(OC(=O)N(C)C)nn1C(=O)N(C)C`, the outcome in test [1], in test [3] and in test [4] was inactive. Also, the Potency result in test [2], in test [5], in test [6], in [12], in test [14] and in test [15] was “inactive” each time. Moreover, the Potency in [7] is 7.1 µM (active); in [8], 5.03 µM (active); in test [9], 1.26 µM (active); in test [10], 39.9 µM (active); in [11], 31.7 µM (active); in test [16], 35.6 µM (active).
As to `CON(C)C(=O)Nc1ccc(Br)c(Cl)c1`, the compound was called inactive in test [1], in test [3] and in test [4]. The Potency result in [2], in test [5], in test [7], in [8], in test [9] and in [10] was “inactive” each time. In addition, the Potency result in test [11] and in test [14] was “inactive” throughout. Further, the Potency was 27.3 µM (active) in [6], 28.3 µM (active) in [16], 63.3 µM (active) in test [12] and 1.78 µM (active) in test [13].
`CCCC[N+](=O)[O-]`: the compound was called inactive in [1], in [3] and in test [4]. Further, the Potency entry in test [2], in test [5], in test [6], in [7], in test [8] and in test [9] was “inactive” in each case. Besides, the Potency entry in test [10], in [11], in [16], in test [12], in test [13] and in test [14] was “inactive” throughout. The Potency result in test [15] is “inactive”.
With `Cn1c(CCCC(=O)O)nc2cc(N(CCCl)CCCl)ccc21`, the compound was called inactive in [1] and in test [3]. The Potency result in [2], in test [5], in test [6], in test [18], in [7] and in test [8] was “inactive” throughout. Also, the Potency entry in [9], in [11], in [16], in [12], in [13] and in [14] was “inactive” in each case. Moreover, the Potency entry in test [15] is “inactive”. Besides, the max activation in test [17] is -0.144%.
`CCOP(=S)(OCC)SCCl`: the compound was classed as inactive in test [1], in test [3] and in test [4]. In addition, the Potency entry in test [2], in test [5], in [6], in test [7], in test [8] and in test [9] was “inactive” throughout. For the same compound, the Potency entry in test [10], in [11] and in [14] was “inactive” each time. Besides, the Potency was 35.6 µM (active) in test [16], 14.2 µM (active) in test [12], 25.2 µM (active) in [13] and 11.2 µM (active) in [15].
Consider `ClC(Cl)(Cl)Cl`, for which the compound was classed as inactive in [1] and in test [3]. Besides, the Potency result in test [2], in test [5], in test [6], in [18], in test [7] and in [8] was “inactive” each time. For the same compound, the Potency result in test [9], in test [10], in test [11], in test [16], in test [12] and in test [14] was “inactive” throughout. Besides, the Potency entry in test [15] is “inactive”. In addition, the max activation in test [17] is -2.8%.
Take `C=C1C[C@@H]2[C@H](CC[C@]3(C)C(=O)CC[C@@H]23)[C@@]2(C)C=CC(=O)C=C12`: the outcome in test [1], in test [3] and in test [4] was inactive. Moreover, the Potency entry in test [2], in test [5], in test [7], in test [8], in test [9] and in test [10] was “inactive” each time. In addition, the Potency entry in test [13], in test [14] and in test [15] was “inactive” throughout. The Potency is 26.6 µM (active) in test [6] and 4.36 µM (active) in test [16].
